From PubChem
A selection: hits, their analogues and other compounds. The true share with any hit is near 2.9%.
Mcl1 Bid PPI: Mcl-1/Bid binding inhibitors, primary screen, biochemical, TR-FRET, 1536-well. TR-FRET Mcl-1/Bid-Dy647 peptide binding. inhibition, % at 21.7 µM. 220,000 tested, 0.97% active. AID 1021, 2008;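 active = compounds that cut the binding signal by more than half at the single screening dose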;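 also: His-tagged Mcl-1 with europium anti-His antibody binding Bid BH3 peptide; 0% = Mcl-1 plus peptide wells and 100% = peptide-only wells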
Target sequence (Q07820 whole entry, looked up): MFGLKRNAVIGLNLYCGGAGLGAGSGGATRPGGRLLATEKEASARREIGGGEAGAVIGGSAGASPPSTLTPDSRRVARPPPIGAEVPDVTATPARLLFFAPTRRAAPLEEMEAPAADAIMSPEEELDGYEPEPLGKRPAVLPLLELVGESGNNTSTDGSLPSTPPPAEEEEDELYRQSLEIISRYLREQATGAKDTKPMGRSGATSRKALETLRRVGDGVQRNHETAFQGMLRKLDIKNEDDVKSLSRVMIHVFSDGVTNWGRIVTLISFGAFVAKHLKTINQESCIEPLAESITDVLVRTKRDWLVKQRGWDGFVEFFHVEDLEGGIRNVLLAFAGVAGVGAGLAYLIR
Mcl1 Noxa PPI: Mcl-1/Noxa binding inhibitors, primary screen, biochemical, TR-FRET, 1536-well; Induced myeloid leukemia cell differentiation protein Mcl-1 (Homo sapiens), Q07820; TR-FRET Mcl-1/Noxa peptide binding, 2 h; AID 1022, 2008; inhibition, % at 21.7 µM; 220,000 tested, 1.5% active;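 active = compounds that cut the protein-peptide binding signal by more than 50% relative to plate controls in a single-dose test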;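 also: His-tagged Mcl-1 with rhodamine Noxa BH3 peptide and terbium anti-His antibody; 0% = Mcl-1 plus Noxa peptide wells and 100% = peptide-only wells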
14-3-3 Bad PPI: inhibitors of 14-3-3 zeta/Bad binding, primary screen, biochemical, TR-FRET, bovine 14-3-3 zeta. 14-3-3 protein zeta/delta (Bos taurus), P63103. TR-FRET 14-3-3zeta/Dy647-pBad peptide displacement, 1 h. inhibition, % at 21.7 µM. 220,000 tested, 0.71% active;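 active = inhibition above about 70%, limit read from the data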;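 also: 0% = full 14-3-3 plus peptide FRET controls and 100% = background without 14-3-3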
Target sequence (P63103 whole entry, looked up): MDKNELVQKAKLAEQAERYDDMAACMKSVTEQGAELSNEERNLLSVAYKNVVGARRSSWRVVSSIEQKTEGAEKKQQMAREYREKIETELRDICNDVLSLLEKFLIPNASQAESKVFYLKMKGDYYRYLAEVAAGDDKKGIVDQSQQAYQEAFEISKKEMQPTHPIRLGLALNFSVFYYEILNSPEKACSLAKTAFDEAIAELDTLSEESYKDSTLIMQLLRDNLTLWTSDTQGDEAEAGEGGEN
Pf gametocyte: late stage P. falciparum gametocyte viability inhibitors, primary screen, ATP luminescence, HTS; P. falciparum stage V gametocytes, 24 h; inhibition, % at 10.9 µM; 150,000 tested, 0.065% active; AID 743093, 2013;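 active = inhibition above the mean plus 3 SD of compounds within the control limits, set per campaign, cut at about 38% in these data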;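 also: 0% = DMSO wells and 100% = medium only without gametocytes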
Hck Nef HTS: inhibitors of Nef-activated human Hck kinase, primary screen, biochemical, Z-Lyte FRET, 384-well, Hck-YEEI; Tyrosine-protein kinase HCK (Homo sapiens), P08631; Recombinant Hck-YEEI plus Nef, Z-Lyte FRET kinase assay; inhibition, % at 20 µM; 220,000 tested, 0.68% active;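 active = Hck-Nef kinase inhibition above about 50%, limit read from the data; inactive = inhibition below that limit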;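 also: 0% = DMSO with Hck plus Nef and 100% = Hck alone without Nef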
Mcl-1 Bim block: inhibitors of Bim peptide binding to Mcl-1, primary screen, biochemical, bead-based flow cytometry, multiplex; AID 1009, 2008; inhibition, % at 10 µM; 190,000 tested, 0.1% active; Bim peptide-Mcl-1 binding; in the data active = inhibition above about 40%;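 also: 0% = no compound tracer wells and 100% = peptide blocker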
Hck-Nef confirm: retest of Hck:Nef kinase inhibitor hits, confirmation, biochemical, Z-Lyte FRET, 384-well, p-Tyr peptide counterscreen. shares compounds with Hck Nef HTS. Recombinant Hck-YEEI:Nef, Z-Lyte FRET kinase assay. calls only at 10 µM. 1,300 tested, 28% active. AID 463188, 2010;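 active = average inhibition of at least 50%, with Z-scores no higher than 3 in both the phospho-tyrosine peptide and fluorescence counterscreens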
Starred values were filed as active, the others as inactive; i = inactive; / = no result shown; + = active, no number; [ ] = another dose, or the depositor's remark.

SMILES	Mcl1 Bid PPI	Mcl1 Noxa PPI	14-3-3 Bad PPI	Pf gametocyte	Hck Nef HTS	Mcl-1 Bim block	Hck-Nef confirm
C/C(=C(/NC(=O)c1ccccc1)C(=O)O)c1ccco1	-6	-1	-5	7	-3	-3	/
COc1ccccc1CNC(=O)/C=C/c1ccc(Br)o1	23	70*	9	-14	91*	3	+
O=[N+]([O-])c1cc(C(F)(F)F)ccc1SCC(O)CO (centres undefined)	-28	2	-6	25	-3	0	/
O=C(Nc1ccc(C(=O)O)cc1)/C(=C\c1ccc2c(c1)OCO2)NC(=O)c1ccco1	14	11	-12	-7	23	-5	/
O=C(/C=C/c1ccco1)Nc1cc(Cl)ccc1C(=O)O	0	22	12	/	11	-2	/
CCCCCCCCCCCCS(=O)(=O)CCC(=O)O	5	11	6	-19	19	/	/
C=CCN(CC=C)C(=O)c1cc(Cl)ccc1[N+](=O)[O-]	-17	20	-4	18	64*	-1	i
Fc1ccccc1/C=N/Nc1ncnc2nc[nH]c12	5	20	1	/	56*	9	+
Oc1c(/C=C/C=C/C=Nc2ccccc2)sc(=S)n1Cc1ccccc1	-94	32	-4	11	50*	/	i
COc1ccc(N=c2oc3cc(O)ccc3cc2C(=O)Nc2ccccn2)cc1OC	5	53*	18	12	84*	4	i
CC(C)NC(NC(=O)Cc1ccccc1)C(Cl)(Cl)Cl (centres undefined)	-3	/	-4	/	2	-4	/
COc1ccccc1NC(=O)c1cc2ccccc2o1	-6	10	-9	/	-8	0	/
NC(=O)[C@@H]1CCCNc2c(I)cc([N+](=O)[O-])cc2C(=O)N[C@@H](CO)C(=O)N[C@@H](Cc2ccc(O)cc2)C(=O)N1	7	14	-4	/	-5	-1	/
COc1ccc(-c2cc3ccccc3oc2=O)cc1NC(=O)c1ccc(Br)o1	60*	-70	43	/	77*	-17	i
COC(=O)C1=CN(C)C=C(C(=O)OC)C1c1ccsc1	-32	19	-1	/	53*	-4	i
O=c1cc(-c2ccc(O)c(O)c2)oc2cc(O)cc(O)c12	-65	66*	22	4	91*	/	+
COc1ccc(N2CCN(C(c3ccccc3OC)c3nnnn3C3CCCC3)CC2)cc1 (centres undefined)	34	26	23	13	-10	-1	/
COc1ccc(CNc2ncnc3c2[nH]c2ccccc23)cc1	-6	16	-13	-7	12	/	/
O=C(O)c1cc(N2N=C(C(F)(F)F)/C(=C/C=C/c3ccco3)C2=O)ccc1Cl	86*	106*	27	-44	97*	-4	+
Cc1c(N=C2C=C(Br)C(=O)C(Br)=C2)c(=O)n(-c2ccccc2)n1C	-43	49	-21	10	50*	3	i
NS(=O)(=O)c1cc(C(=O)OCC(=O)Nc2ccc(Cl)cc2[N+](=O)[O-])ccc1Cl	-19	23	-8	15	6	0	/
c1ccc(COc2ccc(Nc3ncnc4nc[nH]c34)cc2)cc1	-22	4	6	/	69*	9	+
Cc1ccc(Oc2ccc(C(F)(F)F)cc2[N+](=O)[O-])c([N+](=O)[O-])n1	-10	-11	0	18	52*	/	i
COc1ccccc1C(=O)NNC(=O)CCCN1C(=O)/C(=C/c2cccs2)SC1=S	35	52*	12	-17	3	-5	/
Cc1ccc(Oc2ccc(-c3nc(N)nc(N)n3)cc2)cc1C	-17	2	11	/	76*	-4	i
SMILES	Mcl1 Bid PPI	Mcl1 Noxa PPI	14-3-3 Bad PPI	Pf gametocyte	Hck Nef HTS	Mcl-1 Bim block	Hck-Nef confirm
CCCCN(CC)CCCNC(=O)c1cc2c(=O)n(C)c3ccccc3c2n1C	6	21	-4	/	14	-3	/
Cc1nn(CCC(=O)NNC(=S)NCC(C)C)c(C)c1Br	0	19	-4	/	-1	-1	/
COc1cc(CNCc2cccnc2)ccc1OCC(=O)NC(C)(C)C	11	15	32	1	22	1	/
Cc1ccc(Oc2cc(NC(=O)CCCn3nc([N+](=O)[O-])cc3C)cc([N+](=O)[O-])c2)cc1	-6	-1	0	2	2	-7	/
Cc1ccc(-n2c(SCC(=O)NCc3ccco3)nc3sc4c(c3c2=O)CC(C)(C)SC4)cc1	89*	-85	-25	7	0	2	/
Cc1ccc(-c2nc3cccnc3s2)cc1NS(C)(=O)=O	-3	16	3	/	-1	0	/
CCOC(=O)c1c(NC(=S)Nc2ccc(Cl)cc2)sc(C)c1C	-32	3	-3	/	1	3	/
CC1=C(NCCc2ccccc2)CCC1=O	-15	8	-12	-24	-1	-1	/
CCC(=O)Nc1ccccc1C(=O)OCc1ccc(C(=O)c2ccccc2)cc1	-29	-9	-3	/	0	-3	/
COc1ccccc1/C=C/C=N/n1c(-c2n[nH]c3c2CCC3)n[nH]c1=S	-28	3	-5	2	-7	/	/
COc1ccc(C2=CC3=C(Br)C(=O)C(C)(O)C(=O)C3=CO2)cc1 (centres undefined)	-43	37	7	/	95*	/	+
O=C(O)CCC(=O)NNc1ncnc2ccccc12	-20	5	-21	17	52*	1	i
CCN(CC)c1ccc(NC(=O)Cn2c(C(C)NC(=O)c3ccc(C)cc3)nc3ccccc32)cc1 (centres undefined)	90*	32	95*	11	83*	4	+
CCCn1ncc(/C=N/O)c1C	-6	5	-2	4	5	/	/
Cn1c(=O)c(C(=O)CN2CCN(S(=O)(=O)c3ccccc3)CC2)c(N)n(Cc2ccccc2)c1=O	-28	10	-5	-2	1	-5	/
O=C(O)c1ccc(S(=O)(=O)Nc2ccc(O)c(Sc3nc4ccccc4s3)c2)cc1	-46	51*	12	20	22	0	/
N#Cc1ccc(Cl)cc1NC(=O)CSc1nc2nc(-c3cccs3)cc(C(F)(F)F)c2c(=O)[nH]1	12	46	39	/	67*	/	i
COc1ccc(/C=C2\SC(=O)N(CCNC(=O)Cc3coc4cc(C)ccc34)C2=O)cc1OC	-52	27	-10	/	5	-5	/
